PG9 Ab binder = PG9 antibody binding by small molecule; hit rate 0.43% among 360,000; inhibition, % at 6.7 µM; TR-FRET gp120-PG9 antibody binding; AID 624416; in the data active = inhibition above about 8.5%
bovine MsrA act = bovine methionine sulfoxide reductase A activation. purified bovine MsrA, absorbance read-out. activation, % at 10.6 µM. hit rate 0.3% among 360,000; in the data active = activation above about 7.5%;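 note: 0% = vehicle and 100% = reference activator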
MsrA inhibitor = bovine MsrA inhibition; purified bovine MsrA, absorbance read-out; inhibition, % at 15.5 µM; hit rate 0.75% among 360,000; in the data active = inhibition above about 4.5%;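 note: 0% = vehicle wells with enzyme and 100% = reference inhibitor wells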
rCAG binder = r(CAG) repeat RNA binding. TO-PRO-1 dye displacement fluorescence. inhibition, % at 3 µM. hit rate 1.3% among 370,000. AID 651821;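 active = inhibition above the plate cutoff, the mean of all test compounds on that plate plus 3 SD, cut at about 35% in these data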;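 note: 0% = DMSO alone and 100% = 100 µM mitoxantrone as full dye displacement; higher means more dye released from RNA so lower well fluorescence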
HGIII-sPLA2 inh = Blocks human group III sPLA2 activity; QFRET BODIPY PC-A2 liposome hydrolysis, fluorescence; inhibition, % at 12.2 µM; hit rate 0.56% among 370,000;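 active = inhibition above mean plus 3 SD of compounds lying within the high and low control bounds, cut at about 19% in these data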;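 note: 0% = median of test compound wells and 100% = no enzyme DMSO wells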
Target sequence (Q9NZ20 whole entry, looked up): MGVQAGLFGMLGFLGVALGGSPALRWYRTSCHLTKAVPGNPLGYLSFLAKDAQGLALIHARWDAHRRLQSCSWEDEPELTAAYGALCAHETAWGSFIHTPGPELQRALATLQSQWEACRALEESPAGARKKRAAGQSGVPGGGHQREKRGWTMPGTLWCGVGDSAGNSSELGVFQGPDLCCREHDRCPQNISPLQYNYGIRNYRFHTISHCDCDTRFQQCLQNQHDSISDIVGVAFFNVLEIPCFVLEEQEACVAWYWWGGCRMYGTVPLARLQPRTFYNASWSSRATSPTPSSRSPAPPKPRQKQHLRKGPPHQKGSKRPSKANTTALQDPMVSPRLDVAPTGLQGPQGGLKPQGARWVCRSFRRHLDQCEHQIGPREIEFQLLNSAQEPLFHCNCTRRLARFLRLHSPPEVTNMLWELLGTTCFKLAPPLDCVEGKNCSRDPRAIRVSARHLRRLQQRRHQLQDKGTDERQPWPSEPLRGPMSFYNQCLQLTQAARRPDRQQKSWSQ
rCAG bind conf = r(CAG) RNA repeat binding, confirmation. shares compounds with rCAG binder. TO-PRO-1 dye displacement fluorescence. inhibition, % at 3 µM. hit rate 70% among 4,300. AID 652065;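 active = inhibition above a per-plate cutoff, the mean inhibition of sample wells plus 3 SD, cut at about 35% in these data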;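 note: loss of TO-PRO-1 fluorescence as compound displaces dye from 1x1 AA loop RNA; 0% = DMSO only wells and 100% = 100 µM mitoxantrone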
dCAG dye counter = DNA CAG dye complex inhibition counter-screen; hit rate 94% among 4,300; shares compounds with rCAG binder; inhibition, % at 3 µM; d(CAG) DNA oligo TO-PRO-1 dye displacement, fluorescence;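 active = inhibition above its plate's cutoff, the mean test-well inhibition plus 3 SD, cut at about 4.8% in these data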;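 note: 0% = DNA dye mix with DMSO and 100% = 100 µM mitoxantrone; hits displace the dye from DNA and so lower well fluorescence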
DNA CAG DR = disrupts DNA CAG TO-PRO-1 complex in dose response; IC50, µM; shares compounds with rCAG binder; DNA CAG/GTC duplex TO-PRO-1 dye displacement fluorescence; hit rate 20% among 250; in the data active = IC50 below about 10 µM
The depositor's hits bear a star; i = inactive; / = no result given; ! = a repeat was not active. In the library only some 3.2% were active in any assay of this set; here they are far more common.

SMILES	PG9 Ab binder	bovine MsrA act	MsrA inhibitor	rCAG binder	HGIII-sPLA2 inh	rCAG bind conf	dCAG dye counter	others
COc1ccc(C(=O)N/N=C/c2cccnc2)cc1	-1.1	-2.9	1.2	-2.9	7.1	/	/
CCOc1cc(C2NC(=S)NC(C)=C2C(=O)Nc2ccc(OC)cc2)ccc1O (stereo not given)	-1.8	-11.2	-0.8	1.6	1.1	/	/
COc1ccc(C2CC(=O)N3CN(Cc4ccco4)CSC3=C2C#N)cc1 (stereo not given)	1.8	-1.7	1.4	28.3	-10.9	/	/
Cc1ccc(-c2nnc(SCC(=O)c3ccc(O)c(O)c3)n2-c2ccc(Cl)cc2)cc1	/	/	/	40.9*	1.6	42.6*	17.4*
c1cn2c(NC3CCCCC3)c(-c3ccc(SC4CCCCC4)cc3)nc2cn1	-0.1	-1.6	-0.5	49.7*!	-2.5	36.8*	8.3*	DNA CAG DR=>29.9
CCOc1ccc(Br)cc1S(=O)(=O)Nc1cccc(S(=O)(=O)Nc2ccccc2C(=O)O)c1	-0.5	-2.7	0.7	78.5*	-47.8	83.0*	47.7*
CCOC(=O)c1sc(NC(=O)CSc2n[nH]c(-c3ccccc3)n2)c(C#N)c1C	-0.9	2.3	2.6	60.2*	-49.7	55.6*	19.3*
O=C(/C=C/c1ccco1)NC(=S)Nc1cccc([N+](=O)[O-])c1	-0.2	-14.5	2.0	53.7*	3.4	33.5	18.4*
Cc1cc(-c2nc3cccnc3s2)ccc1NS(=O)(=O)c1ccc2c(c1)OCCO2	1.8	-12.0	1.8	38.0*	-56.6	47.2*	13.6*
CC(/C=C1\SC(=S)N(C(C(=O)O)C(C)C)C1=O)=C\c1ccccc1 (stereo not given)	0.1	-2.8	0.9	71.9*	-12.1	75.2*	31.5*	DNA CAG DR=i
COc1ccc(C(=O)N/C(=C\c2cn(S(=O)(=O)N(C)C)c3ccccc23)C(=O)NCCN2CCOCC2)cc1OC	-4.2	-1.0	0.3	1.6	-3.3	/	/
CCOC(=O)Nc1ccc2c(c1)[C@@]1(CC(=O)N(CC(C)C)C1c1ccccc1)C(=O)N2C (stereo not given in full)	/	/	/	0.5	-1.8	/	/
O=c1nc2ccc(Cl)cn2c2ccc(S(=O)(=O)N3CCCCC3)cc12	1.8	-2.9	2.1	40.7*	-13.2	7.6	4.4*
O=C(Nc1cc(-c2ccccc2)sc1C(=O)O)c1cccc(F)c1	-0.2	-2.2	2.0	72.9*	-16.1	69.7*	32.7*	DNA CAG DR=3.96*
C[n+]1cc(C(O)(c2ccccc2)c2ccccc2)n2ccccc21	/	/	/	/	5.2	/	/
O=c1c2ccccc2oc2cc(-c3ccc4[nH]ccc4c3)ccc12	0.3	-3.2	4.1	35.5*	-35.0	22.4	10.7*
CCOc1cc(/C=C2\SC(=S)N(NS(=O)(=O)c3ccc(C)cc3)C2=O)ccc1O	-28.9	-5.4	1.8	69.9*	-25.8	49.7*	19.1*
Cc1ccc(S(=O)(=O)N2[C@@H](c3ccc(F)cc3)C(C(=O)O)=CC[C@H]2c2cccc(Cl)c2)cc1	-1.2	-4.3	0.9	7.7	-1.2	/	/
CCC[C@@H](/C=C/C(=O)OC(C)(C)C)Sc1ccc(N)cc1	/	/	/	-2.5	15.4	/	/
COc1cc(/C=C2\SC(=S)N(NC(=O)c3ccccc3OC)C2=O)ccc1O	-5.9	-2.9	2.1	58.0*	3.4	50.6*	19.1*
O=C(O)c1cccc(-n2cccc2/C=C2/NC(=O)N(c3cccc(Cl)c3)C2=O)c1	-1.4	-4.8	2.7	36.1*	-18.4	35.0*	10.0*
CCS(=O)(=O)C1=NN2C(=N)/C(=C\c3ccc(SCc4ccco4)o3)C(=O)N=C2S1	-3.3	-4.0	1.2	84.5*	-18.2	88.8*	70.4*
O=C(Nc1nccs1)c1cc(-c2ccccn2)nc2c(Cl)cccc12	-100.3	-2.0	0.6	-0.6	-1.0	/	/
Cc1ccc(NC(=O)CN2C(=O)S/C(=C\c3ccc(OCC(=O)O)c(Br)c3)C2=O)cc1	-3.3	-1.5	-0.1	28.2	-4.2	/	/
O=C(c1ccc(NC(=O)C(c2ccccc2)c2ccccc2)cc1)c1ccc(C(=O)O)c(C(=O)O)c1	-0.4	-2.1	1.8	41.8*	-6.1	18.0	3.4
SMILES	PG9 Ab binder	bovine MsrA act	MsrA inhibitor	rCAG binder	HGIII-sPLA2 inh	rCAG bind conf	dCAG dye counter	others
COc1cc(NS(=O)(=O)c2ccc(NC(=S)Nc3ccccc3)cc2)nc(OC)n1	3.7	-1.5	0.1	2.8	10.1	/	/
O=C(Nc1ccccc1C(=O)Nc1nnc(C(F)(F)F)s1)c1ccccc1Cl	-2.5	-2.1	0.2	65.1*	-21.4	70.8*	29.6*
COC(=O)[C@H](C(C)C)N1CCc2nnn(Cc3ccc(C)cc3)c2-c2cc(F)ccc2S1(=O)=O	/	/	/	-1.2	-8.7	/	/
N#Cc1c(-c2ccccc2)nc(SCc2ccc(Cl)cc2)[nH]c1=O	0.7	-12.7	0.1	83.1*	-44.7	75.8*	39.1*
Cc1ccc(C(=O)N2CCC[C@@H]2C(=O)N2CCC[C@H]2C(=O)NCc2ccccc2)cc1	0.6	/	0.0	-1.9	2.6	/	/
CCC(C)n1c(NC(=O)c2ccccc2)c(C#N)c2nc3ccccc3nc21 (stereo not given)	0.8	-2.4	0.1	38.1*	-5.5	68.2*	30.9*
Cc1ccc(S(=O)(=O)N/N=C2/CC(c3ccccc3)Oc3ccccc32)cc1[N+](=O)[O-] (stereo not given)	-1.4	-0.2	1.5	42.1*	-7.6	76.3*	36.5*
COc1ccc(-c2cc(=O)n(-c3nc4ccccc4[nH]3)[nH]2)cc1	-0.8	-5.1	0.6	38.9*	12.9	14.9	10.3*
COc1ccc2ccccc2c1C1CC(=O)N2CN(Cc3ccco3)CSC2=C1C#N (stereo not given)	4.1	-2.6	2.3	49.2*	-15.6	26.4	14.0*
COc1ccc(NC(=O)OCCN2CCCC23CCC(c2ccccc2)CC3)cc1 (stereo not given)	/	/	/	/	-10.5	/	/
COCCN=c1scc(-c2ccccc2)n1/N=C/c1c[nH]c2ccccc12	-1.1	-9.9	2.7	10.8	-3.1	/	/
Cc1ccc(C(=O)Nc2nc(=O)n(C(=O)CC(C)C)s2)cc1	-2.4	-2.2	0.5	20.1	-8.7	/	/
CCc1nnc(NS(=O)(=O)c2ccc(N=Cc3c(C)[nH]n(-c4cccc(Cl)c4)c3=O)cc2)s1	-1.8	1.2	2.2	52.8*	7.4	85.8*	63.1*
O=C(c1ccc(Cl)cc1)N1CCC(Oc2cccnc2)CC1	/	/	/	-0.1	0.8	/	/
Cc1ccc(-c2nc3cccnc3s2)cc1NC(=O)c1ccco1	-0.9	-2.1	1.1	9.9	1.4	/	/
O=[N+]([O-])c1cc(S(=O)(=O)Nc2ccc(Cl)cc2)ccc1N/N=C/c1ccncc1	-2.1	-4.6	1.3	3.8	-3.3	/	/
